Screening data deposited in PubChem BioAssay by The Scripps Research Institute Molecular Screening Center.
hgDAF-12 ag: H. glycines DAF-12 receptor agonists, primary screen, cell-based, luminescence, HEK293, GAL4 fusion, UAS-luciferase | activation, % at 6.8 µM | HEK293 GAL4-hgDAF12 UAS-luciferase reporter, agonist luminescence; normalized to butyrate control | Nuclear hormone receptor DAF-12 (Heterodera glycines), GAL4 fusion | hit rate 1.8% among 370,000;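 active means activation above a cutoff set at the mean of all screened compounds plus 3 SD, cut at about 10% in these data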;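 further: 0% = DMSO wells and 100% = sodium butyrate wells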
DAX1 inh-1: DAX1 (NR0B1) inhibitors, primary screen, cell-based, HEK293, Gal4-DAX1, luciferase luminescence | inhibition, % at 6.75 µM | hit rate 0.99% among 340,000 | HEK293 Gal4-DAX1 luciferase reporter | AID 504766, 2011 | Nuclear receptor subfamily 0 group B member 1 (Homo sapiens), P51843;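 active means inhibition above the mean over all tested compounds plus 3 SD, cut at about 4.2% in these data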;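 further: 0% = DAX1-transfected cells with DMSO and 100% = empty-vector control cells with DMSO; inhibition shows as a rise in luminescence from relieved DAX1 repression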
Target sequence (P51843 207-470 limits assumed): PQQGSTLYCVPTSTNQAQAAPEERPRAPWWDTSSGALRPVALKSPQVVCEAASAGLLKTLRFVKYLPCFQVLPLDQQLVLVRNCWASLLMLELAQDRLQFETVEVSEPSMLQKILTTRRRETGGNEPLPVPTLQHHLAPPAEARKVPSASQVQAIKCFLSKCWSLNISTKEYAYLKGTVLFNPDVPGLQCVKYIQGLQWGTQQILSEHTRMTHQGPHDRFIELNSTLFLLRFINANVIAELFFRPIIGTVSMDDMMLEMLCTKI
DAX1 inh-2: DAX1 (NR0B1) inhibitors on StAR promoter, primary screen, cell-based, luminescence, SF-1 (NR5A1), full-length DAX-1; inhibition, % at 6.8 µM; hit rate 1.1% among 370,000; AID 652010, 2013; HEK293T StAR-luciferase reporter, SF-1/DAX-1 repression relief;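 active means inhibition above the mean over all tested compounds plus 3 SD, cut at about 3.6% in these data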;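 further: 0% = DAX-1 cells with DMSO and 100% = cells lacking DAX-1 with DMSO; higher inhibition means more luminescence from relief of DAX-1 repression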
ssDAF12 agonist: S. stercoralis DAF-12 nuclear receptor activators, primary screen, cell-based, luminescence, HEK293, GRIP1 co-expression, lit1-tk-luc. Nuclear hormone receptor DAF-12 (Strongyloides stercoralis). HEK293 ssDAF-12/GRIP1 lit1-tk-luc reporter; % of 3 µM dafachronic acid response. activation, % at 6.8 µM. hit rate 1% among 370,000. AID 652126, 2013;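 active means activation above the mean over all tested compounds plus 3 SD, cut at about 0.9% in these data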;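 further: 0% = DMSO-only wells and 100% = 3 µM delta7-dafachronic acid wells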
hcDAF12 agonist: H. contortus DAF-12 nuclear receptor activators, primary screen, cell-based, luminescence, HEK293, lit1-tk-luc reporter | activation, % at 6.8 µM | AID 652067, 2013 | hit rate 1.4% among 370,000 | HEK293 hcDAF-12 lit1-tk-luc reporter; 0% DMSO, 100% Δ7-dafachronic acid;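 active means activation above the mean of all tested compounds plus 3 SD, cut at about 5.5% in these data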;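 further: 100% = response to 3 µM Δ7-dafachronic acid high control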
hgDAF12 conf: H. glycines DAF-12 receptor agonists, confirmation, cell-based, luminescence, HEK293, GAL4-LBD fusion. activation, % at 6.8 µM. AID 743050, 2013. HEK293 GAL4-hgDAF12 luciferase reporter, agonist mode; percent of butyrate response. hit rate 80% among 3,300. shares compounds with hgDAF-12 ag;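 active means mean activation over triplicate wells above the hit cutoff derived from the earlier primary screen, cut at about 11% in these data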;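 further: 0% = DMSO low control and 100% = 2 mM sodium butyrate high control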
LXRb DAF12 ctr: LXR agonists, Gal4 luciferase reporter, confirmation, counter-screen for hgDAF-12 agonist project, cell-based, luminescence, HEK293, H. glycines campaign; shares compounds with hgDAF-12 ag; 24 h; activation, % at 6.8 µM; 3,300 tested, under 10 active;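 active means mean activation of the triplicate above a set limit carried over from the primary screen, none filed active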
The depositor's hits bear a star. Sampled rows, rich in hits. Any-hit rate of the full collection: about 4.1%.

Screening CC(C)(C)NC(=S)NNC(=O)c1cccc(Br)c1 returned hgDAF-12 ag 21*, DAX1 inh-1 2, DAX1 inh-2 1, ssDAF12 agonist -1, hcDAF12 agonist 1, hgDAF12 conf 5 and LXRb DAF12 ctr 0.
Screening Clc1ccc(-c2nnc(-c3ccccc3Cl)o2)cc1 returned hgDAF-12 ag 14*, DAX1 inh-1 2, DAX1 inh-2 2, ssDAF12 agonist 0, hcDAF12 agonist 4, hgDAF12 conf 19* and LXRb DAF12 ctr 1.
`N#Cc1ccc(CO/N=C/c2ccccc2)cc1` gave hgDAF-12 ag 7, DAX1 inh-1 1, DAX1 inh-2 0, ssDAF12 agonist -1 and hcDAF12 agonist 1.
For COc1ccc(Cl)cc1S(=O)(=O)N1CCN(C(=O)CSc2nc3ccccc3nc2N2CCCC2)CC1 the results were hgDAF-12 ag -2, DAX1 inh-2 -2, ssDAF12 agonist -2 and hcDAF12 agonist -2.
`O=C(CSc1nnc(NC2CCCCC2)s1)Nc1ccc2c(c1)C(=O)c1ccccc1C2=O` gave hgDAF-12 ag 14*, DAX1 inh-1 12*, DAX1 inh-2 3, ssDAF12 agonist 0, hcDAF12 agonist 4, hgDAF12 conf 14* and LXRb DAF12 ctr 0.
C=CCNC(=O)CCC(=O)NNc1nc2ccccc2c2nc(-c3ccccc3)nn12 was read as hgDAF-12 ag 1, DAX1 inh-1 1, DAX1 inh-2 0, ssDAF12 agonist 1 and hcDAF12 agonist 3.
For CCCCNC(=O)C[C@@H]1C(=O)N(Cc2ccc(OC)cc2)C2=CCN(C(=O)OC(C)(C)C)C[C@]21C(=O)OCC the results were hgDAF-12 ag -1, DAX1 inh-2 -1, ssDAF12 agonist -1 and hcDAF12 agonist -2.
`CCCCCC[C@@H](CCCc1ccccc1OC)CN(CCCC)S(C)(=O)=O` gave hgDAF-12 ag 2, DAX1 inh-2 0, ssDAF12 agonist -2 and hcDAF12 agonist -1.
Screening O=C(Nc1nc2ccc(Br)cc2s1)c1ccco1 returned hgDAF-12 ag 13*, DAX1 inh-1 1, DAX1 inh-2 3, ssDAF12 agonist 1, hcDAF12 agonist 6.1*, hgDAF12 conf 17* and LXRb DAF12 ctr 1.
COC(=O)c1ccc2nc(NC(=O)C(C)C)sc2c1 was read as hgDAF-12 ag 14*, DAX1 inh-1 1, DAX1 inh-2 3, ssDAF12 agonist 0, hcDAF12 agonist 2, hgDAF12 conf 15* and LXRb DAF12 ctr 1.
`CN(C)c1cccc(/C=C2\CC3(OC(=O)c4ccccc4)CCCN2C3)c1` (centres undefined) gave hgDAF-12 ag 22*, DAX1 inh-2 0, ssDAF12 agonist -1, hcDAF12 agonist -1, hgDAF12 conf 0 and LXRb DAF12 ctr 0.
N#C/C(=C\c1ccc(N2CCOCC2)o1)c1ccccc1 was read as hgDAF-12 ag -2, DAX1 inh-1 -1, DAX1 inh-2 0, ssDAF12 agonist -2 and hcDAF12 agonist -1.
CSc1ccc(C(=O)N2CCc3ccc(NC(=O)c4ccccn4)cc3C2)cc1 was read as hgDAF-12 ag 3, DAX1 inh-1 0, DAX1 inh-2 1, ssDAF12 agonist -1 and hcDAF12 agonist 0.
CC(C)[C@H](NC(=O)c1ccccc1)C(=O)N1CCC[C@H]1C(=O)NCc1ccccc1 was read as hgDAF-12 ag 2, DAX1 inh-2 0, ssDAF12 agonist -1 and hcDAF12 agonist -1.
Screening COCC#Cc1ccc(CC[C@H]2O[C@H]3CC[C@@H](CO)O[C@H]3C[C@H]2n2cc(C(C)(C)O)nn2)cc1 returned hgDAF-12 ag -1, DAX1 inh-2 0, ssDAF12 agonist -1 and hcDAF12 agonist 0.
